Measurements taken from PubChem BioAssay (EPA / NIEHS).
The source made the active and inactive calls. How the source made its calls: active means hit-call score of the fitted dose curve at least 0.9, where 1 is the maximum; inactive means score below 0.9.

Assay: APR_HepG2_CellLoss_24hr: Apredica 24-hour HepG2 Assay for Cell Loss (AID 2282908);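 on AC50: fit in both directions so a hit may be cell loss or gain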
Conditions: high-content imaging
Procedure, shortened: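 Compounds were tested at 0.39–200 uM in duplicate with 0.5% v/v DMSO final. Cells were then fixed in 3.7% formaldehyde, Hoechst 33342 nuclei were imaged at 20x by HCS, and cell number was fitted bidirectionally against DMSO.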

outcome, inactive:
CC(N)=O
CC(COCC(C)OC(=O)c1ccccc1)OC(=O)c1ccccc1 (stereo not given)
O=C(NS(=O)(=O)/C=C/c1cccs1)c1ccc(F)cc1Br
O=C(Oc1ccccc1)c1cccc(C(=O)Oc2ccccc2)c1
Cc1occc(=O)c1O
N[C@@H](Cc1c[nH]c2ccccc12)C(=O)O
CC(=O)O[C@]1(C(C)=O)CC[C@H]2[C@@H]3C=C(Cl)C4=CC(=O)[C@@H]5C[C@@H]5[C@]4(C)[C@H]3CC[C@@]21C
CCCCOC(=O)CCCCC(=O)OCCCC
CCCCCCCCCCCCCCCCO
Cn1cnc2c1c(=O)[nH]c(=O)n2C
O=Cc1ccccc1C=O
NC=O
CC(=O)CC(c1ccccc1)c1c(O)c2ccccc2oc1=O (stereo not given)
C#CC(O)C(CC)CCCC (stereo not given)
CCCCCCC(C=O)=Cc1ccccc1
O=C1NC(=O)C(c2ccccc2)(c2ccccc2)N1
O=C(O)c1cccnc1
O=C1CCCCC1
CCCC(=O)O
C/C=C/c1ccc(OC)cc1

AC50, active:
CSc1ccc(Oc2ccc(S(N)(=O)=O)cc2CN(C)C)cc1C 131 µM
CC(=O)O 112 µM
O=C(N[C@@H](c1ccccc1)[C@@H]1CCCCN1)c1cccc(C(F)(F)F)c1Cl 21.7 µM
Nc1nc(=S)c2[nH]cnc2[nH]1 21.4 µM
Cc1ccc(-c2cc(C(F)(F)F)nn2-c2ccc(S(N)(=O)=O)cc2)cc1 66.7 µM
